In PubChem BioAssay (NCATS) one finds Potency data, which are given here for eight compounds.

Where “and” joins values, the source holds several entries; their conditions need not be identical. Equal entries are not always repeated. Results filed as inconclusive are left out. Calls of active or inactive are those of the source. Calls follow the shape of the dose curve; as a rule, active = well fitted curve in the direction sought with a large enough effect; inconclusive = small, poorly fitted or top-dose-only effect, or another doubt; inactive = no such curve, though single readings can be large; an effect the other way counts as inactive or inconclusive.

Assay [1] can be described thus: qHTS of pediatric cancer cell lines to identify multiple opportunities for drug repurposing: Primary screen for A673 cells (AID 1347092). Also: nearly all actives have a fitted effect of over 45% in size. Also: potency is read from the fitted curve at half-maximal effect. In a few lines:
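A673 cells (500-1,000 cells/well) were treated 48 hours at 37 degrees C with compounds at 11-point (0.78 nM to 46 µM) or 8-point (0.59 nM to 46 µM) dilutions. Viability read by CellTiter-Glo luminescence; concentration-response curves fitted.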
(qHTS replaces the single test concentration by a dilution series.)

The nature of assay [2]: qHTS of pediatric cancer cell lines to identify multiple opportunities for drug repurposing: Primary screen for SK-N-MC cells (AID 1347093). Also: potency is read from the fitted curve at half-maximal effect. In a few lines: (§1)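 Metabolically active cells were quantified by ATP-dependent luminescence (CellTiter-Glo, 15 min at room temperature) following 48 h treatment. Cells had been plated at 500-1,000 per well and settled for 5 h beforehand.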

Assay [3] is described as follows: qHTS of pediatric cancer cell lines to identify multiple opportunities for drug repurposing: Primary screen for BT-37 cells (AID 1347094). Also: potency is read from the fitted curve at half-maximal effect. In a few lines:
(§2)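 Phenotypic viability qHTS, 48 h compound exposure, CellTiter-Glo luminescence read-out; multi-concentration dosing so that potency and efficacy derive directly from the primary screen's curves.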

A short description of assay [4]: qHTS of pediatric cancer cell lines to identify multiple opportunities for drug repurposing: Primary screen for NB-EBc1 cells (AID 1347095). Also: potency is read from the fitted curve at half-maximal effect. In a few lines:
as §2

Assay [5] in a line: qHTS of pediatric cancer cell lines to identify multiple opportunities for drug repurposing: Primary screen for Saos-2 cells (AID 1347097). Also: potency is read from the fitted curve at half-maximal effect; nearly all actives have a fitted effect of over 40% in size. In a few lines: as §2
Assay [6] in a line: qHTS of pediatric cancer cell lines to identify multiple opportunities for drug repurposing: Primary screen for SK-N-SH cells (AID 1347098). Also: nearly all actives have a fitted effect of over 65% in size. Also: potency is read from the fitted curve at half-maximal effect. In a few lines:
(§3)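 Cells (500-1,000/well) rested 5 h, then received compounds for 48 h; metabolically active cells were measured by CellTiter-Glo luminescence. Final concentrations spanned up to 46 µM (MIPE, 11-point) or 0.59 nM-46 µM (NPC, 8-point) in primary screens, 11-point in follow-ups.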

Assay [7] is described as follows: qHTS of pediatric cancer cell lines to identify multiple opportunities for drug repurposing: Primary screen for NB1643 cells (AID 1347099). Also: nearly all actives have a fitted effect of over 50% in size. Also: potency is read from the fitted curve at half-maximal effect. In a few lines: as §2
The nature of assay [8]: qHTS of pediatric cancer cell lines to identify multiple opportunities for drug repurposing: Primary screen for LAN-5 cells (AID 1347100). Also: potency is read from the fitted curve at half-maximal effect. In a few lines:
(§4)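 Cells (500-1,000/well) in growth media were settled 5 h at 37 degrees C, then given compounds for 48 h. Viability was read as CellTiter-Glo luminescence. Primary runs used MIPE at 11 points (0.78 nM-46 µM) and NPC at 8 points (0.59 nM-46 µM); follow-ups used 11 points.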

Assay [9] can be described thus: qHTS of pediatric cancer cell lines to identify multiple opportunities for drug repurposing: Primary screen for Rh18 cells (AID 1347102). Also: nearly all actives have a fitted effect of over 65% in size. Also: potency is read from the fitted curve at half-maximal effect. In a few lines:
as §4

Assay [10] can be described thus: qHTS of pediatric cancer cell lines to identify multiple opportunities for drug repurposing: Primary screen for MG 63 (6-TG R) cells (AID 1347105). Also: nearly all actives have a fitted effect of over 50% in size. Also: potency is read from the fitted curve at half-maximal effect. In a few lines:
as §2

Assay [11] in a line: qHTS of pediatric cancer cell lines to identify multiple opportunities for drug repurposing: Primary screen for control Hh wild type fibroblast cells (AID 1347106).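 Also: series mostly up to about 46 µM; a drop in luminescence marks cytotoxicity and a rise apparent proliferation; nearly all actives have a fitted effect of over 55% in size.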 In a few lines:
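Viability after 48 h compound treatment at 37C, 500-1,000 cells/well, read as ATP luminescence with CellTiter-Glo. Primary screens used 11-point (MIPE, 0.78 nM-46 µM) or 8-point (NPC, 0.59 nM-46 µM) final concentrations; follow-up screens used 11-point dilutions.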

Assay [12] can be described thus: qHTS of pediatric cancer cell lines to identify multiple opportunities for drug repurposing: Confirmatory screen for SK-N-MC cells (AID 1347111).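 Also: potency is read from the fitted curve at half-maximal effect; cells exposed to compound for 48 h before the readout; nearly all actives have a fitted effect of over 70% in size.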 In a few lines:
as §1

A short description of assay [13]: qHTS of pediatric cancer cell lines to identify multiple opportunities for drug repurposing: Confirmatory screen for BT-12 cells (AID 1347112). Also: nearly all actives have a fitted effect of over 55% in size. Also: potency is read from the fitted curve at half-maximal effect. In a few lines: as §4
The nature of assay [14]: qHTS of pediatric cancer cell lines to identify multiple opportunities for drug repurposing: Primary screen for U-2 OS cells (AID 1347096). Also: nearly all actives have a fitted effect of over 50% in size. Also: potency is read from the fitted curve at half-maximal effect. In a few lines:
as §4

A short description of assay [15]: qHTS of pediatric cancer cell lines to identify multiple opportunities for drug repurposing: Primary screen for OHS-50 cells (AID 1347103). Also: nearly all actives have a fitted effect of over 40% in size. Also: potency is read from the fitted curve at half-maximal effect. In a few lines: as §3
Assay [16] is described as follows: qHTS of pediatric cancer cell lines to identify multiple opportunities for drug repurposing: Primary screen for RD cells (AID 1347104). Also: nearly all actives have a fitted effect of over 55% in size. Also: potency is read from the fitted curve at half-maximal effect. In a few lines: as §2
Assay [17] in a line: qHTS of pediatric cancer cell lines to identify multiple opportunities for drug repurposing: Primary screen for Rh30 cells (AID 1347107). Also: nearly all actives have a fitted effect of over 75% in size. Also: potency is read from the fitted curve at half-maximal effect. In a few lines:
as §4

Assay [18] in a line: qHTS of pediatric cancer cell lines to identify multiple opportunities for drug repurposing: Primary screen for Rh41 cells (AID 1347108). Also: nearly all actives have a fitted effect of over 70% in size. Also: potency is read from the fitted curve at half-maximal effect. In a few lines:
as §2

Assay [19] can be described thus: qHTS of pediatric cancer cell lines to identify multiple opportunities for drug repurposing: Confirmatory screen for NB1643 cells (AID 1347109). Also: nearly all actives have a fitted effect of over 45% in size. Also: potency is read from the fitted curve at half-maximal effect. In a few lines:
as §4

Assay [20] is described as follows: qHTS of pediatric cancer cell lines to identify multiple opportunities for drug repurposing: Primary screen for BT-12 cells (AID 1347101). Also: nearly all actives have a fitted effect of over 25% in size. Also: potency is read from the fitted curve at half-maximal effect. In a few lines: as §3

With `COc1cc(Nc2ncc3c(n2)-c2ccc(Cl)cc2C(c2c(F)cccc2OC)=NC3)ccc1C(=O)O`, the Potency result in [1], in [3], in assay [11] and in [13] was “inactive” in each case. Besides, the Potency was 0.0743 µM (active) in [2]; 0.0332 µM (active) in [4]; 4.69 µM (active) in assay [5]; 8.57 µM (active) in assay [6]; 13.2 µM (active) in assay [7]; 0.0093 µM (active) in assay [8]. Moreover, the Potency in [9] is 20.9 µM (active); in assay [10], 5.9 µM (active); in [12], 0.261 µM (active).

Regarding `O=C1[C@H](Cc2ccc(O)cc2)N2C(=O)CCN(C(=O)NCc3ccccc3)[C@H]2CN1Cc1cccc2ccccc12`, the Potency in assay [1] is 11.8 µM (active); in [2] it was 1.18 µM (active); in assay [3], 4.85 µM (active); in assay [4], 14.8 µM (active); in [7] it was 2.96 µM (active); in [8] it was 10.5 µM (active). The Potency in assay [15] is 4.85 µM (active); in [16], 10.5 µM (active); in assay [10], 3.72 µM (active). Also, the Potency result in assay [14] was “inactive”.

With `Oc1cccc(-c2nc(N3CCOCC3)c3oc4ncccc4c3n2)c1`, the Potency in [1] is 2.15 µM (active); in [2] it was 0.0481 µM (active); in assay [3], 0.444 µM (active); in [4], 0.191 µM (active); in assay [5] it was 0.34 µM (active); in assay [6] it was 0.879 µM (active). The Potency was 0.215 µM (active) in assay [7]; 0.96 µM (active) in [8]; 0.303 µM (active) in assay [9]; 0.444 µM (active) in assay [15]; 0.241 µM (active) in assay [16]; 0.0855 µM (active) in assay [10]. Further, the Potency in [17] is 13.6 µM (active); in assay [18] it was 0.382 µM (active); in assay [19], 2.4 µM (active); in assay [12], 0.759 µM (active).

With `COc1ccc(-c2ccc3c(N4CCOCC4)nc(N4C[C@@H](C)O[C@@H](C)C4)nc3n2)cc1CO`, the Potency in assay [1] is 11.8 µM (active); in [2], 0.0935 µM (active); in [3], 1.37 µM (active); in [4] it was 1.48 µM (active); in assay [15] it was 0.217 µM (active); in assay [10] it was 0.187 µM (active). For the same compound, the Potency was 0.743 µM (active) in assay [18] and 5.22 µM (active) in assay [13]. The Potency result in assay [7] and in assay [17] was “inactive” each time.

With `O=C(c1cc(Cc2n[nH]c(=O)c3ccccc23)ccc1F)N1CCN(C(=O)C2CC2)CC1`, the Potency in [1] was 5.9 µM (active); in [2], 7.43 µM (active); in assay [4], 10.5 µM (active); in assay [6], 21.5 µM (active); in [7] it was 14.8 µM (active); in assay [8], 14.8 µM (active). For the same compound, the Potency was 24.3 µM (active) in assay [15] and 18.5 µM (active) in assay [13]. Also, the Potency result in assay [14], in assay [9] and in assay [19] was “inactive” throughout.

Take `C[C@]12CC[C@H](O)CC1=CC[C@@H]1[C@H]2CC[C@]2(C)C(c3cccnc3)=CC[C@H]12`: the Potency result in assay [1], in assay [2], in assay [3], in [14], in assay [6] and in [7] was “inactive” throughout. Also, the Potency result in assay [8], in assay [20], in [9], in assay [15], in [16] and in assay [10] was “inactive” throughout. Also, the Potency entry in [11], in [17] and in assay [18] was “inactive” each time.

`CCC(C)(C)C(=O)O[C@H]1C[C@@H](C)C=C2C=C[C@H](C)[C@H](CC[C@@H]3C[C@@H](O)CC(=O)O3)[C@H]21`: the Potency in [1] was 10.6 µM (active); in assay [2], 33.2 µM (active); in assay [14], 18.7 µM (active); in assay [5], 2.37 µM (active) and 2.96 µM (active); in assay [6], 7.7 µM (active) and 21.5 µM (active); in [20], 1.38 µM (active) and 1.93 µM (active). The Potency is 8.41 µM (active) and 14.8 µM (active) in assay [9]; 6.17 µM (active) and 10.9 µM (active) in assay [15]; 2.66 µM (active) and 4.69 µM (active) in [10]. In addition, the Potency result in assay [8], in assay [16], in [11], in [18] and in [13] was “inactive” throughout.

In the case of `COc1ccccc1-c1cccc(-c2c(O)c3cc(C#N)c(Cl)cc3[nH]c2=O)c1`, the Potency entry in assay [1], in [14], in assay [6], in [7], in assay [8] and in assay [9] was “inactive” throughout. The Potency result in [15], in [16], in [10], in assay [11], in assay [17] and in [18] was “inactive” in each case. Further, the Potency is 34 µM (active) in [2] and 7.62 µM (active) in assay [4].
